# Test results taken from ChEMBL document CHEMBL3988442, “University of Dundee, Small-Polar-MMV Screening Library” (2021).
# Molecular target: Sialic acid-binding Ig-like lectin 9 (Homo sapiens) (UniProt Q9Y336)
# Experiment: Hs-Siglec9 ALPHAscreen SOP 20170721
# Parameters: scale not given: direction of the effect not stated beside the values
# Conditions: 10 µM
# Chain of Sialic acid-binding Ig-like lectin 9 (Homo sapiens) (Q9Y336 whole entry): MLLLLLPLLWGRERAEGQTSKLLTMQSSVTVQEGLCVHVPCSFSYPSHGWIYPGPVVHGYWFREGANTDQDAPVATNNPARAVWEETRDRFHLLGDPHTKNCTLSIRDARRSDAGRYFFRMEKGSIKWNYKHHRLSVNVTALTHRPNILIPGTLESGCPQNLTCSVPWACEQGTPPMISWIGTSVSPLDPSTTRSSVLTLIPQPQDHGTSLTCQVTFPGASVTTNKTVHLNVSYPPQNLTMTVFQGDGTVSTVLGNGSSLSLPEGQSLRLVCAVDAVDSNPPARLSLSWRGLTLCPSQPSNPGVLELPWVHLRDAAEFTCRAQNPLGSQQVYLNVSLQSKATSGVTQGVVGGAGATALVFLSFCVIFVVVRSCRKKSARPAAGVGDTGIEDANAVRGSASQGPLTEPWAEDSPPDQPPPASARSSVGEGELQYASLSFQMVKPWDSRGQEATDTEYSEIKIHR
row,SMILES,Percent Effect
1,CCN(C(c1cccnc1)c1ccc2c(c1)CCO2)S(C)(=O)=O (centres undefined),6.82%
2,CCOCCCC(=O)NCCC(=O)N1CCN(c2ccccn2)CC1,5.65%
3,CCOc1ccc(C(=O)NS(=O)(=O)c2cncc(Br)c2)cc1OC,34.9%
4,c1ncn(CC2CCCCN2Cc2noc(C3CC3)n2)n1 (centres undefined),1.81%
5,COC(=O)c1ccc2ccn(CC3CCCO3)c(=O)c2c1 (centres undefined),5.25%
6,CC(C)C(=O)N1CCN(C(=O)CCc2nnc(-c3ccccc3)o2)CC1,0.624%
7,CCNC(c1cccnc1)c1cc(C)cc(C)c1 (centres undefined),-1.27%
8,NC(=O)C1(Cc2ccccc2-c2ccccc2)CCCN(CC2CC2)C1 (centres undefined),1.63%
9,CC(C(=O)Nc1cccc(N2CCCCC2)c1)n1cncn1 (centres undefined),28.7%
10,O=C(C1CC1)N1CCC(c2nc(O)c3c(n2)CCN(C2CCCC2)C3)C1 (centres undefined),-6.26%
11,Cn1cc(CN2CCn3cc(CNC(=O)C4CCC4)nc3C2)cn1,2.73%
12,CN1N=C(C(=O)Nc2cc(F)ccc2OCC2CCCO2)CCC1=O (centres undefined),2.24%
13,CC(Cn1cccn1)NCc1nc(-c2cccc(Cl)c2)no1 (centres undefined),3.09%
14,Cn1nc(C2CCN(C(=O)Cc3cccc(F)c3)CC2)c2cccnc21,3.61%
15,O=C(CN1CCCC(O)C1)NC(=O)NCc1cccs1 (centres undefined),-8.38%
16,O=C(Cn1cnnn1)N1CCCCC1Cn1cccn1 (centres undefined),-2.69%
17,O=C(NCC1CC1)C1=NOC2(CCN(Cc3ccc4c(c3)OCO4)C2)C1 (centres undefined),5%
18,O=C(NC[C@@H]1CCCN1)c1cc(COc2cccc(C(F)(F)F)c2)[nH]n1,10.3%
19,CO[C@H]1CN(C(=O)c2ccc3oc(C)cc3c2)CC[C@@]12CCCO2,2.79%
